Target: Tubulin alpha-1C chain (UniProt Q9BQE3)
Assay: cross-link between two proteins; cross-linking mass spectrometry

Chain of UniProt Q9BQE3 (Q9BQE3 whole entry): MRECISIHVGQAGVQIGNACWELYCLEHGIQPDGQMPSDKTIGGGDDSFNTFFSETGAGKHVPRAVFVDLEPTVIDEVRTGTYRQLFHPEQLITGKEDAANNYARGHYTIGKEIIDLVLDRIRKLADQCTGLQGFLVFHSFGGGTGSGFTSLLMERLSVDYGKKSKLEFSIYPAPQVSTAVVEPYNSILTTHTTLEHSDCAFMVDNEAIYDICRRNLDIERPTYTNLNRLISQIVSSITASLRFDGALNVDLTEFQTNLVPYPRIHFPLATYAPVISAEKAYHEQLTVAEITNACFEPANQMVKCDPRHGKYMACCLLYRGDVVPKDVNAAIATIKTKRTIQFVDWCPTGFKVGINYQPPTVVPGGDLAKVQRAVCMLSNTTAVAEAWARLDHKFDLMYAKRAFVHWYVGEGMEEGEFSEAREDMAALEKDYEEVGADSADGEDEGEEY

How did the “listed as a hit” value turn out when Tubulin beta chain, P07437 was run?
Its value is “yes”.

From article PMC11442847
